The values that follow come from PubChem BioAssay (NCI).

The nature of experiment [1]: NCI Yeast Anticancer Drug Screen. Data for the rad50 strain (AID 155).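 Note: 0% = growth of vehicle-only cultures of the same strain.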 The settings on record: S. cerevisiae rad50 strain growth inhibition; at 50.0 µM; active compounds read high. The gist of the method: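 Yeast carrying a defined DNA repair defect were exposed to test compounds, and growth was compared with vehicle-treated controls to give percent inhibition.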
Experiment [2] can be described thus: NCI Yeast Anticancer Drug Screen. Data for the mec2-1 strain (AID 157). The settings on record: S. cerevisiae mec2-1 strain, at 50.0 µM, active compounds read high. Summed up: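 mec2-1 yeast strain, carrying an alteration in DNA damage repair or cell cycle control, was exposed to compounds; growth inhibition was measured relative to vehicle-treated controls.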
Experiment [3] can be described thus: NCI Yeast Anticancer Drug Screen. Data for the sgs1 mgt1 strain (AID 161).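 Note: 0% = growth of cultures given vehicle only.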 The settings on record: S. cerevisiae sgs1 mgt1 strain, at 50.0 µM, active compounds read high. Summed up: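 Percent growth inhibition was derived by comparing compound-exposed mutant yeast with vehicle-exposed cultures. The strain carries alterations in DNA damage repair.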
Experiment [4] in a line: NCI Yeast Anticancer Drug Screen. Data for the cln2 rad14 strain (AID 165).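 Note: 0% = growth equal to vehicle treated cultures.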 Conditions: S. cerevisiae cln2 rad14 strain, at 50.0 µM, active compounds read high. Summed up: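 Yeast carrying cln2 and rad14 alterations (cell cycle control and DNA damage repair) were exposed to compounds. Growth inhibition was measured against vehicle-treated controls.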
Experiment [5] in a line: NCI Yeast Anticancer Drug Screen. Data for the bub3 strain (AID 167). Conditions: S. cerevisiae bub3 mutant strain, at 50.0 µM, active compounds read high. The gist of the method: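 Compounds were applied to a genetically altered yeast strain carrying a cell-cycle control defect. Growth inhibition was scored against vehicle-treated controls.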
Experiment [6] is described as follows: NCI Yeast Anticancer Drug Screen. Data for the mlh1 rad18 strain (AID 175). The settings on record: S. cerevisiae mlh1 rad18 strain growth inhibition; at 50.0 µM; active compounds read high. The gist of the method: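 Growth inhibition of the yeast strain was measured after compound exposure and expressed relative to vehicle-treated controls. The strain carries defined defects in DNA damage repair.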

Compounds without any hit were thinned out: in the full panel of roughly 79,000, 15% have a hit. Values without a mark were called inactive. The source made the active and inactive calls. Cut-off read from the data, not from the text of the source: active = growth inhibition above about 70%; inactive = the rest.

As to `CC(c1ccccc1)C1(C)NC(=O)NC1=O` (stereo not given), the growth inhibition in experiment [1] is -12.4%; in experiment [2], -24.7%; in experiment [3], -2.1%; in experiment [4] it was -4.1%; in experiment [5] it was 6.55%; in experiment [6], -10.1%.
Take `CC(C)(C)C(=O)O[C@H]1C=C[C@@H](O)[C@@H]2[C@H]1[C@@H]1C=C[C@H]2C1`: the growth inhibition is 28.1% in experiment [1]; 41.6% in experiment [2]; 66.8% in experiment [3]; 11.6% in experiment [4]; 55.9% in experiment [5]; 53.5% in experiment [6].
Consider `CC(C)CC(CCl)Cc1nc2ccccc2[nH]1` (stereo not given), for which the growth inhibition is 13.1% in experiment [1]; 4.05% in experiment [2]; 39.8% in experiment [3]; 14.9% in experiment [4]; 33.6% in experiment [5]; 27.5% in experiment [6].
Consider `OC1(c2ccc(-c3ccccc3)cc2)c2ccccc2-c2ccccc2C1(O)c1ccc(-c2ccccc2)cc1` (stereo not given), for which the growth inhibition in experiment [1] is 6.45%; in experiment [2], -5.95%; in experiment [3], -2.2%; in experiment [4] it was 2%; in experiment [5] it was 6.3%; in experiment [6] it was 7.05%.
Consider `COCC(=O)C(C(C)=O)C(c1ccncc1)C(C(C)=O)C(=O)COC` (stereo not given), for which the growth inhibition in experiment [1] is -7.75%; in experiment [2], 14.9%; in experiment [3], 6.85%; in experiment [4], -10.2%; in experiment [5], -1.6%; in experiment [6], -20.4%.
Turning to `CCOC(=O)C(Cl)C(C)(O)c1ccccc1` (stereo not given), the growth inhibition was 11.2% in experiment [1]; -3.65% in experiment [2]; 11.9% in experiment [3]; -46.7% in experiment [4]; 5.8% in experiment [5]; 17.8% in experiment [6].
With `CC(C)CCC[C@@H](C)[C@H]1CC[C@H]2[C@@H]3CC[C@H]4N(C)[C@@H](Cc5ccccc5)CC[C@]4(C)[C@H]3CC[C@]12C`, the growth inhibition was 21.8% in experiment [1]; 27.6% in experiment [2]; 32.5% in experiment [3]; 24.7% in experiment [4]; 15.4% in experiment [5]; -0.05% in experiment [6].
With `C=CC(=NC(C)(C)C)Nc1ccc(Cl)cc1`, the growth inhibition in experiment [1] was -13%; in experiment [2], -6.8%; in experiment [3] it was -36.2%; in experiment [4], -14.6%; in experiment [5], -19.2%; in experiment [6] it was 3.4%.
`COC(=O)C1=C(C(=O)OC)C23CC4CCC2(C(=O)C1O3)C4(C)C` (stereo not given): the growth inhibition in experiment [1] is 36.4%; in experiment [2], 18%; in experiment [3] it was 23%; in experiment [4], 8.65%; in experiment [5], 21.5%; in experiment [6], -5.15%.
`OCC1(c2ccccc2)CCNCC1`: the growth inhibition is -8.7% in experiment [1]; -4.9% in experiment [2]; -2.1% in experiment [3]; -0.7% in experiment [4]; -9.7% in experiment [5]; 26.6% in experiment [6].
Regarding `COC(=O)C1(CC(=O)Cc2ccccc2)NC(=S)NC(=O)C1C#N` (stereo not given), the growth inhibition was 8.45% in experiment [1]; -7.7% in experiment [2]; -12.2% in experiment [3]; -12.1% in experiment [4]; -29.1% in experiment [5]; 4.8% in experiment [6].
As for `CC(=O)c1c(O)c(Nc2ccccc2)cc2nc3ccccc3nc12`, the growth inhibition in experiment [1] was -4.45%; in experiment [2], 3.95%; in experiment [3] it was -0.4%; in experiment [4] it was -10.3%; in experiment [5], -8.75%; in experiment [6] it was -23.3%.
For the compound `CCC1(O)CC2CN(CCc3c([nH]c4ccccc34)C(C(=O)OC)(c3cc4c(cc3OC)N(C)C3C(O)(C(N)=O)C(O)C5(CC)C=CCN6CCC43C65)C2)C1` (stereo not given) (tested in a mixture with another compound), the growth inhibition is -2.3% in experiment [1]; -21.1% in experiment [2]; -0.35% in experiment [3]; 2.7% in experiment [4]; 1.05% in experiment [5]; 20.7% in experiment [6].
Regarding `COC(=O)C1C(C)C1c1ccc2c(c1)OCO2` (stereo not given), the growth inhibition was 2.65% in experiment [1]; 2.05% in experiment [2]; -0.7% in experiment [3]; -3.7% in experiment [4]; -0.7% in experiment [5]; -25.5% in experiment [6].
Take `O=C(CCC(=O)C1Cc2ccccc2C1=O)Nc1cccc(C(F)(F)F)c1` (stereo not given): the growth inhibition in experiment [1] was -38.8%; in experiment [2], -42%; in experiment [3] it was -18.8%; in experiment [4], -1.5%; in experiment [5], -22.9%; in experiment [6] it was -30.7%.
Consider `C/C=C/C(=O)Nc1cc(C(F)(F)F)ccc1Cl`, for which the growth inhibition is 26.6% in experiment [1]; -2.3% in experiment [2]; -44.5% in experiment [3]; 10.8% in experiment [4]; 1.4% in experiment [5]; 9.15% in experiment [6].
On to `CC(C(=O)O)N(C)C(=O)c1cnc2ccccc2n1` (stereo not given), for which the growth inhibition in experiment [1] is -0.1%; in experiment [2], -1.15%; in experiment [3], -1.5%; in experiment [4], 23%; in experiment [5], 18.6%; in experiment [6], -2%.
`N#Cc1ccc(OCCCCCOc2ccc(C#N)cc2I)c(I)c1`: the growth inhibition in experiment [1] is -4.5%; in experiment [2], -2.05%; in experiment [3], -8%; in experiment [4], -22.8%; in experiment [5], -0.85%; in experiment [6], -44.1%.
On to `O=S1(=O)OCCOS(=O)(=O)C1S(=O)(=O)c1cccc2ccccc12`, for which the growth inhibition in experiment [1] was -19.2%; in experiment [2], -5.95%; in experiment [3], 12.8%; in experiment [4], -8.7%; in experiment [5], -2.95%; in experiment [6], 27%.
For the compound `O=C(O)C1CCCCC1C(=O)O.[NH-]C1CCC1.[NH2-].[Pt+2]` (stereo not given), the growth inhibition in experiment [1] is 99.2% (active); in experiment [2], 99.3% (active); in experiment [3] it was 99.4% (active); in experiment [4] it was 99.3% (active); in experiment [5], 99% (active); in experiment [6], 99.1% (active).
